From PubChem BioAssay
KB-V1 MDR tox = kills drug-selected multidrug resistant KB-V1 cells | Potency, µM (top dose mostly 46.1 µM), hits mostly cytotoxic | KB-V1 MDR cells viability, CellTiter-Glo, 72 h | 400,000 tested, 3.4% active | AID 1347076; further: on the % scale 0 is the no-effect control and ±100 the full control effect; nearly all actives have a fitted effect of over 60% in size
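Luminescent ATP read-out (CellTiter-Glo, 10 min) measures survival of drug-selected KB-V1 MDR cells after 72 h, 37 degrees C compound exposure. Medium: phenol-red-free DMEM, 10% FBS. Values from fitted concentration-response curves.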
ATXN2 expr inh = ATXN2 expression inhibition | 360,000 tested, 0.72% active | Potency, µM (highest dose often 57 µM), for inactives: top-dose activity change, negative = inhibition, most hits filed as inhibitors | HEK-293 ATXN2-luciferase reporter, luminescence, 24 h | AID 1745845; further: on the % scale 0 is the no-effect control and ±100 the full control effect; nearly all actives have a fitted effect of over 55% in size
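ATXN2-luciferase reporter cells (luciferase flanked by upstream and downstream ATXN2 gene portions) were treated 24 h at 37 °C with compounds at up to 57 uM. SteadyGlo luminescence gave expression; GF-AFC fluorescence gave viability.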
HepG2 viability = HepG2 cytotoxicity, counter-screen for TGF-b inhibitors; Potency, µM (highest dose often 46.1 µM), for inactives: at the top dose activity change, negative = cytotoxicity, most hits filed as cytotoxic; HepG2 CAGA-GFP viability, ATP luminescence, 18 h; 410,000 tested, 0.76% active
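CellTiter-Glo luminescence gave cytotoxicity after 18 hours at 37 degrees C. The cells were HepG2 CAGA-GFP in 1% FBS DMEM, stimulated with 500 pg/mL TGF-beta after compound addition. %Activity was normalised to no-cell wells (complete cell-killing) and DMSO (no toxicity), and curves were fitted and classified.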
S2 tox = reduces viability in counter-screen for ATXN expression inhibitors. AID 651635. 400,000 tested, 0.49% active. Potency, µM (doses to about 56.7 µM), actives largely listed as cytotoxic. S2 cells (HEK-293 line with an ATXN2-luciferase reporter) viability, CellTiter-Fluor protease fluorescence, 24 h; further: nearly all actives have a fitted effect of over 40% in size
TGFb SMAD3 inh = blocks TGF-b signaling | 410,000 tested, 1.2% active | Potency, µM (series often up to 46.1 µM), without a hit: top-dose activity, negative = inhibition, usual class: inhibitors | HepG2 CAGA-GFP TGF-b/SMAD3 reporter, GFP fluorescence, 18 h; TGF-beta stimulated, 500 pg/mL final; further: on the % scale 0 is the no-effect control and ±100 the full control effect; nearly all actives have a fitted effect of over 65% in size
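First, reporter cells (HEPG2 CAGA-GFP) rested 2 h at 37 degrees C. Next, compounds were pinned in and TGF-beta added to 500 pg/mL final. After 18 h, GFP was imaged per cell and summed per well.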
KB-3-1 cytotox = kills parental KB-3-1 adenocarcinoma cells. AID 1347075. Potency, µM (doses to about 46.1 µM), actives largely listed as cytotoxic. KB-3-1 viability, CellTiter-Glo ATP luminescence, 72 h. 400,000 tested, 1.4% active; further: on the % scale 0 is the no-effect control and ±100 the full control effect; nearly all actives have a fitted effect of over 60% in size
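Screening of KB-3-1 cells (DMEM, 10% FBS, phenol-red free) ran from lowest to highest compound concentration; after 72 h at 37 °C viability was read luminescently and curves fitted.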
Active calls of the source: *; i = inactive; ? = inconclusive; . = no result given. The list is not random: actives were taken first. Their share in the collection is about 5.9%. The call rests on the fitted dose curve; in most records, active means well fitted curve in the direction sought with a large enough effect; inconclusive means small, poorly fitted or top-dose-only effect, or another doubt; inactive means no such curve, though single readings can be large; an effect the other way counts as inactive or inconclusive. Potency means the concentration at half of the fitted maximal effect.

SMILES	KB-V1 MDR tox	ATXN2 expr inh	HepG2 viability	S2 tox	TGFb SMAD3 inh	KB-3-1 cytotox
CCC1Oc2ccc(C)cc2N(CC(=O)N(Cc2ccc(C)o2)C2CC(C)(C)NC(C)(C)C2)C1=O (stereo not drawn)	?	?	13µM*	?	?	?
C=CCC[C@@H](Cc1ccc(F)cc1)C(=O)OC[C@@H]1CCCN1C(=O)[C@H](CC=C)CC(=O)N[C@H](CO)Cc1ccccc1	?	?	-109%	.	11µM*	?
CCOC(=O)c1c(C)oc2nc(C)nc(Nc3cc(C)cc(C)c3)c12	i	-3%	-6%	i	-4%	i
CC(=O)Nc1ccc(S(=O)(=O)Nc2nc3ccccc3nc2N2CCc3ccccc3C2)cc1	9.2µM*	31%	12%	?	?	i
CCOC(=O)c1csc(NC(=O)COc2ccc(Cl)cc2Cl)n1	23µM*	3%	-13%	i	-22%	i
O=C1NC[C@H](Cc2ccccc2)N(C[C@H]2CCCN2C[C@H](Cc2ccccc2)N2C[C@H](Cc3ccccc3)N(CC3CCCCCC3)C(=O)C2=O)C1=O	i	?	-70%	18µM*	?	?
O=C(Nc1ccc2c(c1)OCCO2)c1c(Cl)cccc1Cl	i	.	-5%	i	-5%	i
Cc1ccc(-c2nc(-c3cc4cccc(OCc5ccccc5F)c4oc3=O)no2)cc1	?	13%	6%	i	0%	i
COc1cccc(C(C(=O)NCc2ccccc2)N2CCN(c3ccccc3F)CC2)c1OC (stereo not drawn)	?	.	.	.	.	i
COc1ccc(C(=O)N2CCN(S(=O)(=O)c3ccc4c(c3)OCCO4)CC2)cc1	i	.	-2%	i	-15%	i
CCCn1nc(C(=O)NC2CC2)c2ccccc2c1=O	i	4%	-1%	i	1%	i
N#Cc1cc2cc(Cl)ccc2[nH]c1=O	i	18%	.	i	.	4.6µM*
CN(Cc1ccc(F)cc1)S(=O)(=O)c1nnc(NC(=O)c2ccccc2Cl)s1	i	.	-38%	.	?	i
Nc1nc2ccccc2n1C(=O)c1ccccc1	?	.	-58%	?	0%	i
CC1(C)CC(=O)c2c(oc3c(Cl)cc(NS(=O)(=O)c4ccc(Br)cc4)cc23)C1	?	4%	-1%	i	16%	i
O=C(Nc1cccc(S(=O)(=O)N2CCCCC2)c1)c1ccccc1NS(=O)(=O)c1ccc(F)cc1	21µM*	-16%	-10%	i	?	?
NCCNc1ncnc2ccc(-c3ccc4c(c3)OCO4)cc12	i	.	.	.	.	?
Cc1ccccc1OCC(O)Cn1c(=N)n(CCN2CCCCC2)c2ccccc21 (stereo not drawn)	.	.	16µM*	.	.	.
CS(=O)(=O)Nc1cccc(C2=NN(S(C)(=O)=O)C(c3ccc4c(c3)OCO4)C2)c1 (stereo not drawn)	i	22%	-55%	i	-12%	15µM*
CC1=Nn2c(nnc2-c2cc(-c3ccccc3)n[nH]2)SC1	i	11%	1%	i	?	i
CN(C)CCNC(=O)c1cccc(-c2cnc3c(NC=O)cc(-c4cc(F)c(F)c(F)c4)cn23)c1	i	?	-112%	.	?	i
C=CCc1cccc(/C=N/NC(=O)C(C)Nc2ccc(C)cc2)c1O (stereo not drawn)	21µM*	22µM*	-70%	i	?	?
Cc1nc2sc(C#N)c(N)c2c2c1CCCC2	i	16%	1%	i	?	i
Cc1c(C(N)=O)nnn1-c1ccc(Br)cc1	i	2%	-11%	i	-5%	i
COc1ccc(/C=N/NC(=O)CCCOc2ccc(Cl)cc2Cl)cc1[N+](=O)[O-]	21µM*	-24%	-25%	?	-28%	?
SMILES	KB-V1 MDR tox	ATXN2 expr inh	HepG2 viability	S2 tox	TGFb SMAD3 inh	KB-3-1 cytotox
Clc1cccc(Cl)c1CO/N=C/c1c(-c2ccccc2)nc2n1CCS2	13µM*	.	-10%	.	?	?
COc1ccc(C(=S)Nc2ccc(C)cc2)cc1	i	16%	5%	i	7%	i
COc1ccc(Cn2c(O)c(C=Nc3ccccc3)c3ccccc3c2=O)cc1	i	-8%	3%	?	-5%	i
CCOC(=O)c1c(C)[nH]c(C2=NNC(=Nc3ccccc3)SC2)c1C	?	.	-34%	?	10µM*	?
Cn1cc(CN2CCC(C(=O)Nc3cccc(-c4cccc(F)c4)c3)CC2)cn1	i	-23%	-58%	i	11µM*	i
CCCC[C@@H](CN[C@H](C)CNC)NCC1CCC(C(C)(C)C)CC1 (stereo partly drawn)	?	35µM*	18µM*	32µM*	?	?
C#CCOc1ccc2c(C)cc(=O)oc2c1	i	18%	2%	i	-4%	i
CCOc1cc(/C=C/C(=O)Nc2ccc(C(=O)NCCN(CC)CC)cc2)ccc1OCC(C)C	i	.	13µM*	.	?	18µM*
CCOC(=O)C1=C(O)/C(=C/c2ccc(-c3ccccc3C(=O)O)o2)SC1=Nc1ccc(C)cc1	i	.	-18%	i	-37%	i
Cc1nc2nncn2c(NCc2ccc(Cl)cc2)c1C	i	?	-20%	?	-16%	2.6µM*
CN(C)c1ccc2c(c1)OC(N)=C(C#N)C2c1cccc(F)c1 (stereo not drawn)	?	?	-8%	i	?	?
COc1ccccc1N1CCN(C(=O)c2c(-c3ccccc3)noc2C)CC1	?	-35%	-7%	?	24%	4.6µM*
COc1cc(NC(=O)c2cccnc2)ccc1NC(=O)c1ccccc1Cl	i	-1%	-17%	i	11%	i
O=C1COCCN1	.	.	-2%	.	-12%	.
COc1ccc(-c2noc(-c3ccccc3NC(=O)c3cc(OC)c(OC)c(OC)c3)n2)cc1	.	.	2%	.	5%	.
CCOC(=O)c1sc(NC(=O)c2ccc(C)o2)nc1C	?	8%	5µM*	i	?	i
O=C(COc1ccccc1Cl)N1CCN(c2ccc([N+](=O)[O-])c(N3CCCCC3)c2)CC1	21µM*	-8%	-6%	?	4%	i
Cc1noc(C)c1C(=O)N1CCN(C(=O)c2sc3cc(Cl)ccc3c2Cl)CC1	23µM*	1%	-11%	i	-1%	i
CCOC(=O)c1c(C)[nH]c(C(=O)COC(=O)CNC(=O)c2ccc(Cl)cc2)c1C	4.1µM*	-10%	-12%	i	-17%	i
CCOc1ccc(-n2c(SCC(=O)N3CCCCC3)nc3c([nH]c4ccccc43)c2=O)cc1	i	2%	-2%	i	5%	i
COc1cccc(NC(=O)CCc2nc(-c3cc(OC)c(OC)c(OC)c3)no2)c1	i	-20%	-26%	?	26%	i
CC(=O)Nc1ccccc1-c1nc(CNC(=O)c2cc(C)ccc2C)c(C)o1	.	.	.	i	.	.
